SMILES strings stand for the structures. The campaign covered roughly 52,000 compounds. About 4,300 (8.3%) were called active. The sample holds actives, similar compounds and a random draw of the others, so the mix is not that of the screen. A number with no mark means an inactive call. Cut-off read from the data, not from the text of the source: active = survival mostly below about 52% (no sharp cut-off); inactive = mostly above about 56%.

Here are results for 99 compounds from PubChem BioAssay AID463173 (ICCB-Longwood Screening Facility, Harvard Medical School, 2010).

The test system of the assay is DeltatarO mutant. The experiment in a line: growth inhibition of S. aureus wild type versus tarO mutant, primary screen, teichoic acid synthesis inhibitors, RN4220, OD600 (AID 463173). The following applies: OD600, 18 h, active compounds read low, screened at 18.75 µg/mL (by protocol).
With `CCc1ccc2nc(N(CCN(CC)CC)C(=O)c3ccco3)sc2c1`, the survival is 54%.

Turning to `O=C(CSc1nc2c([nH]c3ccccc32)c(=O)n1-c1ccccc1)Nc1ccccc1F`, the survival was 96%.

For the compound `O=C(O)c1ccc(Nc2nc(-c3ccccc3)c3cc(Br)ccc3n2)cc1`, the survival was 21% (active).

For the compound `CCOC(=O)c1cnc2c(ccc3ccccc32)c1Nc1ccc(OC)cc1OC`, the survival is 8% (active).

On to `COC(=O)c1ccc(NC(=O)c2cc3cc(C)ccc3n2C)cc1`, for which the survival is 66%.

As for `O=C(CSC1=NC(=O)C(c2ccccc2)C(=O)N1)Nc1nncs1` (centres undefined), the survival is 70%.

With `Cc1ccc(C)c(N2CCN(C(=O)c3cc(C)nc4c3c(C)nn4-c3ccccc3)CC2)c1`, the survival was 126%.

As to `COc1cc(C2c3c(-c4ccccc4O)n[nH]c3C(=O)N2Cc2ccncc2)cc(OC)c1OC` (centres undefined), the survival was 82%.

For the compound `Cc1cc(OC(C)C(=O)Nc2cccc(-c3nc4ccccc4o3)c2)cc(C)c1Cl` (centres undefined), the survival was 46% (active).

On to `Cc1ccccc1C(=O)Nc1ccc2nc(N3CCCCC3)cc(C)c2c1`, for which the survival is 32% (active).

Consider `Cc1ccccc1NC(=O)CSc1cn(CC(=O)N(C(C)C)C(C)C)c2ccccc12`, for which the survival is 54%.

As to `CCOC(=O)C(CC)N1CCN(Cc2ccc(F)cc2)C(=O)C1=O` (centres undefined), the survival is 85%.

For `CCc1cnc2c(c1SCC(=O)NCc1ccc(C)cc1)c(=O)n(C)c(=O)n2C`, the survival was 70%.

For `COc1ccc(S(=O)(=O)Nc2cc(-c3cn4cccc(C)c4n3)ccc2C)cc1C`, the survival was 53% (active).

Turning to `Cc1cccc(OCc2nc(C#N)c(NCc3ccccc3Cl)o2)c1`, the survival was 53%.

As to `COc1ccc(Nc2cc(C(=O)NCc3ccccc3OC)c3ccccc3n2)cc1`, the survival is -5% (active).

With `COc1ccc(N2CCN(C(=O)c3ccc4nc(N5CCC(C)CC5)sc4c3)CC2)cc1`, the survival is 84%.

Take `Cn1c(CNC(=O)CSc2n[nH]c(-c3ccccc3)n2)nc2ccccc21`: the survival was 89%.

As to `CC(CCc1ccccc1)NC(=O)Cn1ncc2c3ccccc3n(Cc3cccc(Cl)c3)c2c1=O` (centres undefined), the survival is 95%.

Regarding `CCOC(=O)c1ccc(N2C(=O)c3[nH]nc(-c4ccc(OC)cc4)c3C2c2ccc(C)cc2)cc1` (centres undefined), the survival was 81%.

Take `CC(C)c1ccc2oc(-c3cc(NC(=O)c4cccnc4)ccc3Cl)nc2c1`: the survival was -2% (active).

Consider `CCOC(=O)c1cnc2c(Cl)cc(Cl)cc2c1Nc1cc(C(=O)O)ccc1C`, for which the survival is 60%.

In the case of `Cc1cc(S(=O)(=O)NCC(c2ccco2)S(=O)(=O)c2cccs2)ccc1F` (centres undefined), the survival was 101%.

Consider `CC1(C)CC2(CC(C)(C)NC(=O)N2)NC(=O)N1`, for which the survival was 89%.

`Cc1cccc(CSc2nc3c(c(=O)[nH]2)CCC3)c1`: the survival was 69%.

As to `CC(C)NC(=O)c1ccc(Cn2c(=O)c3cccn3c3cccnc32)cc1`, the survival is 44% (active).

On to `Cc1ccc(-c2cn3cccc(C)c3n2)cc1NS(=O)(=O)c1ccccc1`, for which the survival is 41% (active).

For the compound `N#Cc1ccc(C(=O)Nc2ccc(Cl)c(-c3nc4cc(Cl)ccc4o3)c2)c(F)c1`, the survival is 28% (active).

Regarding `CC1=C(C)C(=O)N(c2ccccn2)C1=O`, the survival was 93%.

As for `COc1ccc(-c2cc3ccc(O)c(CN4CCC(C)CC4)c3oc2=O)cc1OC`, the survival was 52% (active).

`N#C/C(=C/c1ccc(-c2cccc(C(F)(F)F)c2)o1)C(=O)OC1CCCCC1`: the survival was 82%.

For the compound `COc1cc(C(=O)n2nc(C)c(Sc3ccc(Cl)cc3)c2C)cc(OC)c1OC`, the survival is 57%.

As to `Cc1c(Cl)cccc1NC(=O)CN1C(=O)COc2ccc(S(=O)(=O)Nc3ccccc3)cc21`, the survival is 60%.

For `Cc1c(-c2nc(-c3ccccc3)no2)nnn1-c1cccc(C(F)(F)F)c1`, the survival was 80%.

With `CC(Oc1ccccc1F)C(=O)N1CCC(c2nc3ccccc3o2)CC1` (centres undefined), the survival is -1% (active).

As for `CCOc1ccccc1CNC(=O)CCn1c(=O)c2cccn2c2ccc(F)cc21`, the survival is 46%.

For `CCCC(=O)Oc1c(Sc2ccc(C)cc2)c(C)nn1-c1ccccc1`, the survival is 56%.

As to `COc1ccc(NC(=O)CCCc2nc(-c3ccco3)no2)c(OC)c1`, the survival was 107%.

As for `Cc1ccc(-n2nnc(-c3nc(-c4cccs4)no3)c2N)c(C)c1`, the survival was 101%.

Regarding `Brc1ccc(-c2cc(-c3ccccc3)no2)cc1`, the survival is 74%.

Consider `Cc1ccc(-c2nnc3ccccc3c2C(=O)Nc2ccc(C)c(F)c2)cc1`, for which the survival was 80%.

Regarding `O=C1c2ccccc2C(=O)N1c1ncn[nH]1`, the survival was 94%.

With `O=S(=O)(NCCc1csc2nc(-c3ccccc3)nn12)c1ccc(Cl)s1`, the survival was 86%.

For the compound `COc1ccc(Cl)cc1NC(=O)NCc1noc2ccccc12`, the survival is 35%.

Take `O=C(CN(c1ccc2c(c1)OCCO2)S(=O)(=O)c1ccccc1)NC1CC1`: the survival is 75%.

Consider `Cc1ccc(N2C(=O)CCSC23C(=O)N(Cc2ccccc2)c2ccccc23)cc1F` (centres undefined), for which the survival was 89%.

For the compound `COC(=O)CC1Oc2ccccc2-n2cc(-c3ccc(Cl)cc3)nc21` (centres undefined), the survival is 69%.

Turning to `O=C(CCn1cnnn1)Nc1ccc(F)cc1`, the survival is 72%.

Take `O=C(CSc1c2c(nc3ccc(Cl)cc13)CCCC2)N1CCN(c2cccc(Cl)c2)CC1`: the survival was 51% (active).

As to `COc1ccc2oc(=O)c(C(=O)N3CCC(C(N)=O)CC3)cc2c1`, the survival was 79%.

Regarding `Cc1ccccc1C(=O)Nc1nnc(S(=O)(=O)N2c3ccccc3CC2C)s1` (centres undefined), the survival is 20% (active).

`COc1ccc(-c2nnc(SCC(=O)NCc3ccc(C)cc3)nc2-c2ccc(OC)c(OC)c2)cc1OC`: the survival was 76%.

For `CCOc1ccc2oc(=O)cc(CN3CCN(C(=O)c4cccc(Cl)c4)CC3)c2c1`, the survival is 66%.

As for `CCOC(=O)N1CCC(NC(=O)c2cnn(-c3ccc(F)cc3F)c2C2CCN(C(=O)OC(C)(C)C)CC2)CC1`, the survival was 71%.

With `CCC(=O)N1c2ccc(S(=O)(=O)CCC(=O)N3CCN(c4cc(C)ccc4C)CC3)cc2CC1C` (centres undefined), the survival was 85%.

Take `CCC(=O)Nc1ccccc1-c1nc2ccccc2n(CC(=O)c2ccc(Br)cc2)c1=O`: the survival was 29% (active).

In the case of `CC(=O)Nc1cc(C(=O)NCc2ccc(F)cc2)ccc1Sc1ccc(C)cc1`, the survival was 94%.

With `O=C(O)CCn1nnc(-c2cccs2)n1`, the survival was 103%.

On to `COc1ccc(C)cc1Nc1cc(C)nc(C)n1`, for which the survival was 66%.

Take `Cc1ccc(-c2cc(C(F)(F)F)c(C#N)c(SCC(=O)O)n2)cc1`: the survival was 66%.

`CCOCCn1ccc2c(OCC(=O)Nc3ccc(C(N)=O)cc3)cccc2c1=O`: the survival was 37% (active).

For the compound `CCN(CC)N=Nc1ccc(S(=O)(=O)Nc2nc(C)cc(C)n2)cc1`, the survival is 100%.

As to `CCN(CCCNC(=O)c1cc2c(=O)[nH]c3ccc(C)cc3c2s1)c1ccc(C)cc1`, the survival was 68%.

Regarding `COc1ccc(CC(=O)N2N=C(c3ccncc3)CC2(O)C(F)(F)F)cc1` (centres undefined), the survival is 104%.

Take `CCOC(=O)c1sc(N2C(=O)c3oc4cc(C)c(C)cc4c(=O)c3C2c2cccc(O)c2)nc1C` (centres undefined): the survival was 78%.

As to `Cc1c(Cl)cccc1NC(=O)CN(CCc1ccccc1)S(=O)(=O)c1ccccc1`, the survival is 49%.

With `COc1ccc(OC)c(CCNC(=O)C2CCN(c3ncnc4c3nc3n4CCCCC3)CC2)c1`, the survival is 80%.

With `CC1CCCCN1c1nc(-c2ccc(C(C)(C)C)cc2)nc2ccccc12` (centres undefined), the survival was 3% (active).

In the case of `O=C(N/N=C/c1ccc(-c2ccc(Cl)c(C(=O)O)c2)o1)c1ccncc1`, the survival was 68%.

With `CCOc1ccc(-c2cccc(NS(=O)(=O)c3ccc(Cl)s3)c2)nn1`, the survival was 92%.

For the compound `Cc1cc(Sc2ccc(Cl)cc2)nc2ccccc12`, the survival was 45%.

In the case of `COC(=O)c1c(SC)nc2ccccc2c1OCc1ccccc1C`, the survival is 105%.

Consider `Nc1nn(-c2ccccc2)nc1C(=O)OCc1ccccc1Br`, for which the survival was 11% (active).

In the case of `O=C(NC1CCCCC1)N1CCN(c2ccccn2)CC1`, the survival is 94%.

Regarding `CCCOc1ccc(C(=O)N(Cc2ccc(Cl)cc2)Cc2ccco2)cc1`, the survival was 50%.

In the case of `COc1ccccc1CNC(=O)C1CCN(S(=O)(=O)c2ccc3[nH]c(=O)ccc3c2)CC1`, the survival was 102%.

In the case of `COc1ccc(C(=O)COC(=O)c2cc(-c3ccccc3)nc3c(C)cccc23)cc1`, the survival is 64%.

For `CCOc1ccccc1NC(=O)C(=O)NCC(c1cccnc1)N1CCN(c2ccccc2)CC1` (centres undefined), the survival was 54%.

Regarding `Cc1cccc(N2CCN(C(=O)Cn3ncc4c3-c3ccccc3OC4)CC2)c1C`, the survival was 77%.

Consider `CCOc1ccc(-n2nc(CO)c(C(=O)NCc3ccc(Cl)cc3)n2)cc1`, for which the survival was 43% (active).

Consider `CCOc1ccc(CC(=O)NCCc2csc(-c3ccc(C)cc3)n2)cc1`, for which the survival was 88%.

As to `COC(=O)c1c(NC(=O)c2cc(=O)c3c(C)cc(C)cc3o2)sc2c1CCCC2`, the survival is 61%.

Consider `CCOc1ccc(NC(=O)CCS(=O)(=O)c2ccc(Br)s2)cc1`, for which the survival was 82%.

With `O=C1COc2cc(S(=O)(=O)NCc3ccco3)c(Cl)cc2N1`, the survival is 98%.

On to `O=C(Nc1ccc(Cl)cc1)c1cc(S(=O)(=O)NC2CCCCCC2)ccc1F`, for which the survival was 90%.

Regarding `CC(C)COC(=O)Cc1c(O)c2ccccc2[nH]c1=O`, the survival was 39% (active).

For `Cc1ccc(C(=O)Nc2nc3nc(C)cc(=O)n3[nH]2)cc1`, the survival is 91%.

As for `CCOC(=O)c1c(N)sc2c1CN(C(=O)OC)N(C(=O)OC)C2`, the survival is 112%.

For the compound `Cc1cccc(NC(=O)Cc2csc(COc3cccc(C)c3)n2)c1`, the survival is 74%.

On to `Cc1ccc(NC(=O)CSc2nc(-c3ccc(F)cc3)cc(C(F)(F)F)c2C#N)cc1`, for which the survival is 63%.

With `N#C/C(=C\c1ccc(-c2cccc(Cl)c2)o1)C(N)=O`, the survival is 99%.

Take `CC1CCN(c2nc3ccc(C(=O)N4CCN(c5ccccc5)CC4)cc3s2)CC1`: the survival was 72%.

For the compound `CCN(CC)CCNC(=O)c1c2c(nc3ccccc13)C(=O)N(C1CCCCC1)C2`, the survival was 94%.

For the compound `O=S(=O)(Nc1ccc2nc[nH]c2c1)c1ccccc1`, the survival is 95%.

For the compound `O=C(NCc1nc(-c2ccccc2)no1)c1ccco1`, the survival was 68%.

For `CC(NC(=O)c1ccc2c(c1)N(Cc1ccc(Cl)cc1)C(=O)c1ccccc1S2(=O)=O)c1ccccc1` (centres undefined), the survival was 90%.

`OC(CNCc1ccccn1)COc1ccc(OCC(O)CNCc2ccccn2)cc1` (centres undefined): the survival was 96%.

As for `CCc1ccc(OC(C)C(=O)Nc2c(C(=O)c3ccccc3)oc3ccccc23)cc1` (centres undefined), the survival was 38%.

Regarding `CCN(C(=O)Cn1cnc2c1c(=O)n(C)c(=O)n2C)c1ccccc1C`, the survival was 87%.
